Screening results (PubChem BioAssay)
D1 antag – Antagonist of Human D 1 Dopamine Receptor: qHTS | D(1A) dopamine receptor (Homo sapiens), P21728 | HEK293 TREx D1 cells, calcium flux, dopamine EC80; active compounds read low | activity change, negative = inhibition, % at 10 µM | 360,000 compounds, 3.2% hits | AID 504652, 2011; in the data active means activity change below about -30%; further: on the % scale 0 is the no-effect control and ±100 the full control effect
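Compound effects on dopamine-evoked calcium signalling were measured in tetracycline-induced HEK293 Trex D1 cells. Dopamine at EC80 followed a 180 s compound pre-read, and fluorescence was tracked kinetically for 180 s more.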
D1 potentiator – Potentiators of Human D1 Dopamine Receptor: qHTS. 360,000 compounds, 0.036% hits. D(1A) dopamine receptor (Homo sapiens), P21728. HEK293 TREx D1 cells, calcium flux, dopamine EC20 potentiation. potentiation, % at 10 µM; in the data active means potentiation above about 30%; further: 0% is about no effect
TRHR enhancer – qHTS for Small Molecule Agonists and Allosteric Enhancers of Human TRH Receptor: Primary Screen for Enhancers; Thyrotropin-releasing hormone receptor (Homo sapiens), P34981; TRHR cells, fluo-8 calcium fluorescence, EC20 TRH enhancement; enhancement, % at 2 µM; 360,000 compounds, 0.66% hits; in the data active means enhancement above about 30%; further: 0% is about no effect
Target sequence (P34981 whole entry, looked up): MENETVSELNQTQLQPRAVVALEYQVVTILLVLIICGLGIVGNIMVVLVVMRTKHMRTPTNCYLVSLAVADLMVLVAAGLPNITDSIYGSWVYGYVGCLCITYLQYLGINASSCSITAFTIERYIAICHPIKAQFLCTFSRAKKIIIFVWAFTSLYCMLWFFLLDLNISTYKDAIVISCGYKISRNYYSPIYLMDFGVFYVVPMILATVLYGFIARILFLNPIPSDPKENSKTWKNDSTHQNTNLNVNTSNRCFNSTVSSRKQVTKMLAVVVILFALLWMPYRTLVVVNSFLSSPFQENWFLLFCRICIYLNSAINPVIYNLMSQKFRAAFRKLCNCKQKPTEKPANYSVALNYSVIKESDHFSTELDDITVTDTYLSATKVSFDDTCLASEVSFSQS
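Enhancer read-out: after compound pinning and an initial kinetic agonist-mode read, an EC20 of TRH (10 nM final) was injected and fluo-8 calcium signal (Ex 480/Em 530) followed at 1 s/cycle for 100 cycles in TRHR-expressing cells.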
D1 ag – Allosteric Agonists of the Human D1 Dopamine Receptor: qHTS; HEK293 T-REx D1 cells, calcium flux, agonist mode; activation, % at 2 µM; 360,000 compounds, 1% hits; further: 0% is about no effect
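Inducible HEK293 T-REx D1 cells, force-coupled to calcium signalling, were plated at 4000 cells/well with tetracycline and held overnight at 30 C. After no-wash calcium dye loading, compound-evoked calcium rise over 180 s flagged agonists.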
TRHR agonist – qHTS for Small Molecule Agonists and Allosteric Enhancers of Human TRH Receptor: Primary Screen for Agonists | 360,000 compounds, 0.18% hits | Thyrotropin-releasing hormone receptor (Homo sapiens), P34981 | AID 493084, 2011 | activation, % at 2 µM | TRHR cells, calcium flux fluo-8, FDSS agonist mode; further: 0% is about no effect
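Read-out: compound-evoked intracellular calcium rise in TRHR cells, fluo-8 dye, kinetic FDSS fluorescence at 1 s/cycle following a 10-cycle baseline. Cells cultured overnight before dye loading (30 min–1.5 h, RT).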
The depositor's hits bear a star. An excerpt weighted towards active compounds, which were near 4.7% of everything screened. Unless noted, no stated cut-off is given here; in the data, active means activation above about 30%; inactive means the rest.

What do the screens show for `COc1ccc(CNC(=O)C2CCN(Cc3nc(-c4ccc(OC)c(OC)c4)oc3C)CC2)cc1`?
D1 antag: -29.2; D1 potentiator: 1.1; TRHR enhancer: 5.0; D1 ag: 2.0; TRHR agonist: -0.1

How did CCOP(=O)(OCC)c1nc(-c2ccc(Br)cc2)oc1N1CCCCC1 do in these assays?
D1 antag: -45.0*; D1 potentiator: -9.0; TRHR enhancer: 2.5; D1 ag: 4.2; TRHR agonist: -1.8

How did COc1ccccc1NC(=O)C1CCCN(S(=O)(=O)c2ccccc2)C1 (stereo not given) do in these assays?
D1 antag: -30.9*; D1 potentiator: 3.5; TRHR enhancer: 1.6; D1 ag: 4.4; TRHR agonist: 0.4

What do the screens show for `COc1cccc(NC(=O)Cn2nc(-c3ccncc3)ccc2=O)c1`?
D1 antag: -43.8*; D1 potentiator: -4.5; TRHR enhancer: -5.7; D1 ag: 0.2; TRHR agonist: 0.2

What do the screens show for `COc1ccc(NS(=O)(=O)c2cccc(C(=O)NC3CCN(Cc4ccccc4)CC3)c2)cc1`?
D1 antag: -33.2*; D1 potentiator: -0.4; TRHR enhancer: 12.3; D1 ag: 2.2; TRHR agonist: 1.1

What do the screens show for `CCN(CC)C(=O)CC(c1ccc(N(C)C)cc1)c1c(OC)cc(OC)c2ccc(=O)oc12` (stereo not given)?
D1 antag: 4.8; D1 potentiator: 2.0; TRHR enhancer: 0.3; D1 ag: 0.8; TRHR agonist: -0.7

How did Nc1nc(-c2ccccn2)nc(N)c1Cc1ccccc1F do in these assays?
D1 antag: 25.5; D1 potentiator: 9.1; TRHR enhancer: 2.9; D1 ag: 2.4; TRHR agonist: 0.4

Results for O=C(NC1=NCCS1)c1cccc(S(=O)(=O)N2CCOCC2)c1 ?
D1 antag: -15.0; D1 potentiator: -3.7; TRHR enhancer: 31.7*; D1 ag: 1.0; TRHR agonist: 1.1

Results for O=C(Cn1c(=O)oc2cc(S(=O)(=O)NCc3ccccc3)ccc21)Nc1cccc(F)c1 ?
D1 antag: -2.9; D1 potentiator: -2.0; TRHR enhancer: -2.9; D1 ag: 4.5; TRHR agonist: 0.1

Results for COc1ccc(-c2noc(COc3ccc(C)cc3C)n2)cc1OC ?
D1 antag: 2.8; D1 potentiator: 0.1; TRHR enhancer: -6.7; D1 ag: 14.2; TRHR agonist: 0.9

Results for COc1ccc(N2CCN(c3ccc(N4C(=O)COCC4=O)cc3[N+](=O)[O-])CC2)cc1 ?
D1 antag: -31.4*; D1 potentiator: -9.7; TRHR enhancer: -2.2; D1 ag: 8.9; TRHR agonist: 0.4

How did CC(OC(=O)c1ccc(S(=O)(=O)N(C)C)cc1)C(=O)Nc1ccc(Cl)cn1 (stereo not given) do in these assays?
D1 antag: -59.6*; D1 potentiator: 0.5; TRHR enhancer: -3.3; D1 ag: 6.1; TRHR agonist: -0.7

What do the screens show for `COc1cc(/C=C2\COC/C(=C\c3ccc(O)c(OC)c3)C2=O)ccc1O`?
D1 antag: -8.7; D1 potentiator: 2.2; TRHR enhancer: 2.9; D1 ag: 12.3; TRHR agonist: 1.5

What do the screens show for `COc1ccc(CCN(C)C(=O)CSc2nccn2C)cc1OC`?
D1 antag: 2.8; D1 potentiator: -2.0; TRHR enhancer: -0.7; D1 ag: 3.6; TRHR agonist: -0.1

What do the screens show for `Cc1c(CNC2CCC(C)CC2)c(C(=O)O)c(C)n1Cc1ccccc1F` (stereo not given)?
D1 antag: -49.1*; D1 potentiator: -3.0; TRHR enhancer: 12.9; D1 ag: -2.0; TRHR agonist: 0.6

What do the screens show for `O=C(NNC(=O)c1ccc(NC(=O)c2ccccc2)cc1)Nc1ccccc1`?
D1 antag: -5.0; D1 potentiator: -3.0; TRHR enhancer: -8.7; D1 ag: 9.3; TRHR agonist: 0.8

What do the screens show for `COc1ccc(OCC(=O)Nc2ccc(NC(=O)c3ccco3)cc2)cc1`?
D1 antag: -2.3; D1 potentiator: -3.6; TRHR enhancer: 1.1; D1 ag: 4.9; TRHR agonist: -1.0

How did COc1ccc(C2c3c(n(C)c4ccccc34)C(=O)N2CC(=O)Nc2cc(Cl)ccc2C)cc1 (stereo not given) do in these assays?
D1 antag: 9.2; D1 potentiator: 1.1; TRHR enhancer: 1.3; D1 ag: 0.3; TRHR agonist: 0.2

How did O=C(CNC(=O)C1CCCCC1)Nc1ccccc1Cl do in these assays?
D1 antag: -93.2*; D1 potentiator: 15.6; TRHR enhancer: -1.6; D1 ag: 2.4; TRHR agonist: -0.5

Results for CCOc1ccc(NC(=O)CN(C)C(=O)CCCn2c(=O)oc3ccccc32)cc1OCC ?
D1 antag: -3.2; D1 potentiator: -0.1; TRHR enhancer: 38.4*; D1 ag: 1.9; TRHR agonist: -0.2

What do the screens show for `COc1ccccc1NC(=O)C1CCCN(S(=O)(=O)c2c(C)noc2C)C1` (stereo not given)?
D1 antag: -9.8; D1 potentiator: -3.2; TRHR enhancer: -1.4; D1 ag: 5.1; TRHR agonist: 0.4

How did Cc1ccc(N(C(C)C(=O)N2CCCC2)S(C)(=O)=O)cc1 (stereo not given) do in these assays?
D1 antag: -32.1*; D1 potentiator: 4.3; TRHR enhancer: -7.0; D1 ag: 1.2; TRHR agonist: 0.0

How did CCN(CC)CCn1c(SCC(=O)Nc2ccc3c(c2)CCC3)nc2ccccc2c1=O do in these assays?
D1 antag: -31.8*; D1 potentiator: -3.7; TRHR enhancer: -3.9; D1 ag: 1.5; TRHR agonist: -0.3

What do the screens show for `CCCOc1ccc(C(=O)Nc2sc3c(c2C(=O)OCC)CCCCC3)cc1`?
D1 antag: -31.0*; D1 potentiator: -1.3; TRHR enhancer: 4.6; D1 ag: -0.9; TRHR agonist: 0.1

Results for COc1cccc(CNC(=O)c2ccc3c(c2)c(C)c(C)n3Cc2ccccc2)c1 ?
D1 antag: -32.6*; D1 potentiator: -7.1; TRHR enhancer: -6.9; D1 ag: 1.6; TRHR agonist: 0.4

How did CC(CNC(=O)c1ccc2c(c1)nc1n2CCCCC1)c1ccccc1 (stereo not given) do in these assays?
D1 antag: -7.8; D1 potentiator: 4.0; TRHR enhancer: -1.9; D1 ag: -0.6; TRHR agonist: -0.2

How did O=C(c1cc2sccc2n1Cc1ccccc1)N1CCCc2ccccc21 do in these assays?
D1 antag: -13.7; D1 potentiator: -0.6; TRHR enhancer: -5.2; D1 ag: 3.7; TRHR agonist: 0.4

Results for Cc1ccccc1OCC(=O)Nc1sc2c(c1C(=O)OC(C)C)CCCC2 ?
D1 antag: 3.9; D1 potentiator: 1.9; TRHR enhancer: 3.9; D1 ag: 45.1*; TRHR agonist: -0.9

Results for CCOc1ccccc1/C=C/C(=O)c1ccc(Cl)cc1 ?
D1 antag: -31.6*; D1 potentiator: -6.1; TRHR enhancer: 0.0; D1 ag: 8.4; TRHR agonist: -0.2
